The text below walks through data of PubChem BioAssay (NCATS).

Records with an inconclusive call do not appear. A number with no mark means an inactive call. Calls of active or inactive are those of the source. Calls come from the whole dose curve; as a rule, active = well fitted cell-killing curve with a large enough effect; inconclusive = small, poorly fitted or top-dose-only effect; inactive = no such curve, though single readings can be large or run the other way.
% is set by controls: 0 for no effect and ±100 for the full control effect; potency is the fitted concentration of half-maximal effect.

This test is described as follows: qHTS of pediatric cancer cell lines to identify multiple opportunities for drug repurposing: Primary screen for A673 cells (AID 1347092). Note: nearly all actives have a fitted effect of over 45% in size. The settings on record: A673 Ewing sarcoma viability, CellTiter-Glo ATP luminescence, 48 h; series mostly up to 46 µM; activity change, negative = cytotoxic: at the top concentration. From the text: Drug repurposing or repositioning has been offered as a strategy for drug development in oncology programs. This approach has special potential for childhood cancers and other rare or orphan diseases, where the expected return on new drug development has been a disincentive to pharmaceuticals. […] In this project we exploit the poly-pharmacology of drugs to discover new indications via phenotypic screening of a panel of 19 well-characterized cell lines derived from solid tumors seen in children and adolescents. The goal is to identify approved drugs with previously unrecognized anticancer properties that has the potential to reveal new mechanisms and biological processes involved in carcinogenesis or drug resistance. We employed a titration-based paradigm (quantitative high-throughput screening or qHTS), where all compounds were tested at multiple concentrations for their effect on cell viability. Concentration-response curves (CRCs) were derived directly from the primary screen, and both potency and efficacy values were used to identify compounds with robust bioactivity profiles. We screened the NIH Chemical Genomics Center (NCGC) Pharmaceutical Collection (NPC) and Mechanism Interrogation Plate (MIPE) small molecule collections of approved and investigational compounds against these cell lines; and measured metabolically active cells after 48 hours of compound treatment as a proxy for cell viability. […] Assay Submitter: Nathalia J. Martinez, National Center for Advancing Translational Sciences, National Institutes of Health, Rockville, MD, USA; email: natalia.martinez@nih.gov. Shen, M et al. Quantitative high-throughput phenotypic screening of pediatric cancer cell lines identifies multiple opportunities for drug repurposing. Oncotarget 2017 Dec 19;9(4):4758-4772. PMID 29435139.
The cells were obtained from University of North Carolina (UNC), Pediatric Preclinical Testing Program (PPT), and Coriell Institute (CI). qHTS cell viability assay: Cells were assayed in growth media at a density of 500-1,000 cells/well. Five microliters of cells were dispensed into 1,536-well, white, solid-bottom, TC-treated plates (Greiner Bio One) using a multidrop dispenser and incubated at 37 degrees C, 5% CO2, under a humidified atmosphere for 5 hours. Twenty-three nanoliters of compounds and controls (neutral control DMSO or positive control bortezomib at final concentration of 2.3 uM) were subsequently transferred by Kalypsys pintool. For primary screens, the MIPE collection was tested at 11-point dilutions (final concentrations range from 0.78 nM to 46 µM) and the NPC collection at 8-point dilutions (final concentrations range from 0.59 nM to 46 µM). Compounds tested in follow-up screens were assayed at 11-point dilutions. Cells were incubated for 48 hours, followed by addition of 3 uL of CellTiter-Glo (Promega). After a 15min incubation at room temperature, samples were analyzed for luminescence intensity using a ViewLux High-throughput CCD imager equipped with clear filters.
(In qHTS, concentration-response curves come from the screen itself.)
With `NC1CC1c1ccccc1` (stereo not given), the “activity change, negative = cytotoxic” value was 7.28%.

As for `COCC1(CO)C(=O)C2CCN1CC2` (stereo not given), the Potency was 2350 nM (active).

As for `O=C(O)c1cc(Oc2ccc(C(F)(F)F)cc2Cl)ccc1[N+](=O)[O-]`, the “activity change, negative = cytotoxic” value is 2.57%.

`Nc1ccc(N=Nc2ccccc2)cc1`: the Potency is 24300 nM (active).

As to `Cc1c(C(=O)Nc2cccc(C(F)(F)F)c2)cc(-c2ccccc2)n1CCCN1CCOCC1`, the Potency was 11800 nM (active).

Consider `O=C1CCC[C@@H]2[C@H]3CCCN4CCC[C@@H](CN12)[C@@H]34`, for which the “activity change, negative = cytotoxic” value is -6.63%.

For the molecule `CC(C)(O)C(=O)Nc1ccc([N+](=O)[O-])c(C(F)(F)F)c1`, the Potency is 11800 nM (active).

In the case of `S=C(SSC(=S)N1CCCCC1)N1CCCCC1`, the Potency was 26.6 nM (active).

In the case of `Oc1ccc2c3c1O[C@H]1[C@@H](O)C=C[C@H]4[C@@H](C2)NCC[C@@]341`, the “activity change, negative = cytotoxic” value is -16.4% [at 92.7 µM].

With `CC(C)[C@]12O[C@@H]1[C@@H]1O[C@]13[C@]1(O[C@H]1C[C@@H]1C4=C(CC[C@@]13C)C(=O)OC4)[C@H]2O`, the Potency was 1 nM (active).

Turning to `CCOP(=O)(OCC)C(C)NC(=O)N(CCCl)N=O` (stereo not given), the “activity change, negative = cytotoxic” value is 22.9%.

In the case of `COc1ccc(C(=O)c2c(C)n(CCN3CCOCC3)c3cc(I)ccc23)cc1`, the Potency is 14800 nM (active).

For `C[C@]12CC[C@H](O)CC1=CC[C@H]1[C@H]3CCC(=O)[C@@]3(C)CC[C@@H]12`, the Potency is 18700 nM (active).

Turning to `CC(O)CN1CCN(CC(=O)[O-])CCN(CC(=O)[O-])CCN(CC(=O)[O-])CC1.[Gd+3]` (stereo not given), the “activity change, negative = cytotoxic” value is -0.0499%.

As for `CC(=O)O[C@@]12CO[C@H]1C[C@H](O)[C@@]1(C)C(=O)[C@H](O)C3=C(C)[C@@H](O)C[C@@](O)([C@@H](OC(=O)c4ccccc4)[C@@H]21)C3(C)C`, the Potency was 1480 nM (active).

`CC(C)N(CCNC(=O)CN1CCCC1=O)C(C)C`: the “activity change, negative = cytotoxic” value was 9.57%.

For `CCCCOC(=O)c1ccccc1C(=O)OCc1ccccc1`, the “activity change, negative = cytotoxic” value is -15.7% [at 92.7 µM].

With `CCNC(=O)CC1N=C(c2ccc(Cl)cc2)c2cc(OC)ccc2-n2c(C)nnc21` (stereo not given), the Potency was 2960 nM (active).

Take `CC(N[C@H]1C[C@H]1c1ccccc1)c1ccc2c(c1)OCCO2` (stereo not given in full): the “activity change, negative = cytotoxic” value was -2.31%.

On to `Nc1ccc(Cl)cc1`, for which the “activity change, negative = cytotoxic” value was -11.9% [at 92.7 µM].

For the molecule `C[C@H]([C@H](O)CCC(C)(C)O)[C@H]1CC[C@@]2(O)C3=CC(=O)[C@@H]4C[C@@H](O)[C@@H](O)C[C@]4(C)[C@@H]3CC[C@]12C`, the “activity change, negative = cytotoxic” value is -2.41%.

Take `O=C(Nc1ccccc1-c1ccc(Cl)cc1)c1cccnc1Cl`: the “activity change, negative = cytotoxic” value is -17.8% [at 92.7 µM].

For the molecule `CN(C)[C@@H]1C(=O)C(C(N)=O)=C(O)[C@@]2(O)C(=O)C3=C(O)c4c(O)cccc4[C@@](C)(O)[C@H]3[C@H](O)[C@@H]12`, the “activity change, negative = cytotoxic” value is -6.39%.

For `Cc1nc(-c2ccc(-c3ccc(C(=O)N4CCc5cc6c(cc54)C4(CCN(C)CC4)CO6)cc3)c(C)c2)no1`, the “activity change, negative = cytotoxic” value was 14.7%.

Take `CC(O)=C(C#N)C(=O)Nc1cc(Br)ccc1Br`: the “activity change, negative = cytotoxic” value was -27.1%.

`CC[C@@H]1[C@@H](C)O[C@@](O)([C@@H](C)[C@H](O)[C@H](C)[C@H]2OC(=O)C=CC=C[C@@H](C)[C@@H]([C@@H](C)[C@@H](O)[C@H](C)[C@@]3(O)C[C@H](O[C@H]4C[C@H](O)[C@H](O)[C@H](C)O4)[C@H](CC)[C@@H](C)O3)OC(=O)C=CC=C[C@@H]2C)C[C@H]1O[C@H]1C[C@H](O)[C@H](O)[C@H](C)O1`: the Potency is 743 nM (active).

`CO[C@H]1CCC(O[C@H]2C[C@H]([C@]3(C)CC[C@]4(C[C@H](O)[C@@H](C)[C@@H]([C@@H](C)C=C(C)C(=O)[C@H](C)C[C@H](C)C(=O)O)O4)O3)O[C@]3(O[C@@H]([C@H]4O[C@@](O)(CO)[C@H](C)C[C@H]4C)C[C@H]3C)[C@H]2C)O[C@H]1C` (stereo not given in full): the Potency was 1480 nM (active).

As to `O=C(NCC1CCOCC1)c1cnc(Nc2ccc(Cl)cc2Cl)nc1C(F)(F)F`, the Potency was 18700 nM (active).

For the molecule `CC(=O)OCC1=C(C(=O)O)N2C(=O)[C@@H](N)[C@@H]2SC1`, the Potency was 187 nM (active).

For the molecule `C=CCC1=C(C)C(OC(=O)C2C(C=C(C)C)C2(C)C)CC1=O` (stereo not given), the Potency is 48600 nM (active).

With `CCCCCCCCCCCCCCCC[N+](C)(C)C`, the Potency was 4220 nM (active).

Regarding `O=C(Nc1ccncc1)C(=O)c1cn(Cc2ccc(Cl)cc2)c2ccccc12`, the Potency was 74.3 nM (active).

Consider `COC1=C[C@@H]2[C@@H]3Cc4ccc(OC)c(O)c4[C@]2(CCN3C)CC1=O`, for which the Potency was 1480 nM (active).

As for `C[C@]12COC(=O)C[C@@H]1CC[C@@H]1[C@H]2CC[C@@]2(C)[C@H]1CC[C@]2(C)O`, the “activity change, negative = cytotoxic” value was -6.44%.

Take `O=C(O)COc1ccccc1`: the “activity change, negative = cytotoxic” value was -9.88%.

In the case of `O=C(O)COc1nc(Cl)c(Cl)cc1Cl`, the “activity change, negative = cytotoxic” value was 25.7% [at 92.7 µM].

`CCNC(=O)C[C@@H]1N=C(c2ccc(Cl)cc2)c2cc(OC)ccc2-n2c(C)nnc21`: the Potency is 590 nM (active).

`Clc1ccccc1C(c1ccccc1)(c1ccccc1)n1cccn1`: the “activity change, negative = cytotoxic” value is 1.54%.

As for `O=c1[nH]c2ccc(Cl)cc2c(N[C@@H]2CN3CCC2CC3)c1-c1nc2ccccc2[nH]1`, the Potency was 296 nM (active).

As for `CCO/N=C(\CC)C1=C(O)CC(c2c(C)cc(C)cc2C)CC1=O` (stereo not given), the “activity change, negative = cytotoxic” value is -7.75% [at 92.7 µM].
